Several values for one entry are separate records, joined by “and”; a condition that tells them apart may be missing. Equal values may be shown once. Activity calls are given as the source filed them. Unless noted, how the calls were made is not given here. Where a SMILES comes first, the peptide text is derived from it. The star is where a group is joined. Cbz = O=C(OCc1ccccc1)*

The nature of experiment [1]: sensitizers of A549 cells to miR-34 induction, primary screen, imaging, A549 dox-inducible miR-34, nuclei and caspase counts (AID 1347080;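 active means compounds whose cell count with miR-34 switched on is under 0.7 times the count with it off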). The note with it: A549 miR-34 inducible, Hoechst nuclei count, 48 h.
Experiment [2] is described as follows: circadian clock period modulators, cell-based, LOPAC library, luminescence reporter (AID 2774).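 Further: values are relative to mean of DMSO wells on each plate.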 Particulars: circadian reporter cells, at 7 µM, actives lie on both sides.
Experiment [3] in a line: hESC survival regulators, cell-based (AID 493140).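 Further: cells exposed to compounds for four days before counting.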 Particulars: human embryonic stem cell survival screen; stronger effect = higher value.
In experiment [4] the test system is Hepatitis C virus NS3 helicase. In words: HCV NS3 helicase inhibitors, primary screen, biochemical, fluorescence polarization, LOPAC1280 library (AID 687035; in the data active means inhibition above about 37%). The note with it: Purified HCV NS3 helicase, Cy5-dT15 ssDNA binding fluorescence polarization; stronger effect = higher value; concentration not given here.
Experiment [5] is described as follows: Cy5 fluorescence quenching or enhancement artefacts, artefact control for HCV NS3 helicase inhibitor project, biochemical, LOPAC1280 (AID 687037). The note with it: Cy5-DNA-NS3h complex fluorescence interference counterscreen.
Experiment [6] is described as follows: inhibitors of Cryptococcus chitosan production, flow cytometry, Cibacron Brilliant Red staining (AID 1347148).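 Further: compound exposure lasted three days at 37 degrees C.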 Particulars: Cryptococcus neoformans chitosan, stronger effect = lower value; at 10 µM unless noted.
The nature of experiment [7]: phospholipid biosynthesis inhibitors in animal cells, primary screen, cell-based, LOPAC library, screen 4 (AID 1347384). The note with it: phospholipid biosynthesis inhibition screen, at 10 µM.
Experiment [8] in a line: viability rescue of complex I mutant cybrids, primary screen, cell-based, galactose medium, ATP luminescence (AID 1645843;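 active means z-score of at least 1.8 in each of two replicates, scored against plate mean and spread of sample wells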;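 further: positive z means more ATP and so rescue of galactose-driven cybrid death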). The note with it: complex I mutant cybrid cells, 72 h, stronger effect = higher value.
A short description of experiment [9]: liver-stage malaria parasite growth inhibition, primary screen, cell-based, HepG2, luciferase luminescence, HepG2 viability (AID 624349; in the data active means parasite load remaining mostly below about 12%, no sharp cut-off; inactive means mostly above about 10%;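 further: 100% = mean of DMSO negative control wells on the same plate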). The note with it: P. berghei liver stage in HepG2, luciferase luminescence, concentration not given here; parasite load remaining: stronger effect = lower value; viability: measured here: HepG2 viability without parasites.
Experiment [10] is described as follows: survival rescue of mitochondrial mutant cells in low glucose, primary screen, MELAS cybrids, Rieske KO mouse fibroblasts, CellTiter-Glo (AID 1508586;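 active means mean z-score across replicates of 1.96 or higher in either the MELAS or the Rieske mutant cell line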;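 further: z relative to plate mean and SD of compound and empty wells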).
Where [11] appears, read: stronger effect = lower value, cell number ratio, induced over uninduced.
Where [12] appears, read: measured here: relative caspase fold change +Dox/-Dox.
Where [13] appears, read: measured here: total cells with miR-34 induction, stronger effect = lower value.
Where [14] appears, read: measured here: total cells without miR-34 induction.

Consider `Cc1c(C(=O)c2ccccc2)c(N)c(-c2ccccc2)n1Cc1ccc(Cl)cc1`, for which the fold change in [1] (setting [11]) is 0.936 (inactive); in experiment [1] (setting [12]), 1.39. The figures for the cell count in experiment [1] (setting [13]) and in experiment [1] (setting [14]) were 5890 and 6290, respectively.
For `CCCCC/C=C\C=C\CCCCCCCCC(=O)O`, the values for the fold change in experiment [1] (setting [11]) and in experiment [1] (setting [12]) were 1.07 (inactive) and 1.02, respectively. For the same compound, the cell count in [1] (setting [13]) worked out at 5840; in experiment [1] (setting [14]), 5480.
In the same order, the values of `O=C(O)CCC/C=C\C[C@@H]1[C@@H](/C=C/[C@@H](O)COc2ccccc2)[C@H](O)C[C@@H]1O` are 0.956 (inactive), 1.11, 6410 and 6700.
Take `O=C(O)CCCCCC[C@@H]1C(=O)NC(=O)N1CCC(O)C1CCCCC1` (some centres not stated): the fold change was 1.01 (inactive) in experiment [1] (setting [11]) and 2.01 in experiment [1] (setting [12]). Moreover, the cell count in experiment [1] (setting [13]) turned out to be 5520; in experiment [1] (setting [14]), 5460.
As to `C=C1O[C@@](CO)(n2cnc3c(N)ncnc32)[C@H](O)[C@@H]1O`, the fold change in [1] (setting [11]) was 0.941 (inactive); in experiment [1] (setting [12]), 1.1. Moreover, the figures for the cell count in experiment [1] (setting [13]) and in experiment [1] (setting [14]) were 4870 and 5180, respectively.
Regarding `O=C(O)CCC/C=C\C[C@H]1[C@@H](O)CC(=O)[C@@H]1/C=C/[C@@H](O)COc1cccc(C(F)(F)F)c1`, the fold change is 1.01 (inactive) in experiment [1] (setting [11]) and 1.13 in experiment [1] (setting [12]). In addition, the cell count in experiment [1] (setting [13]) is 6530; in [1] (setting [14]), 6490.
Take `CCCC[C@H](CCC(=O)O)NC(=O)CCCCCCc1ccccc1`: the figures for the fold change in experiment [1] (setting [11]) and in experiment [1] (setting [12]) were 0.993 (inactive) and 1.71, respectively. Further, the cell count is 6520 in experiment [1] (setting [13]) and 6570 in experiment [1] (setting [14]).
In the case of `CCCCCCCCCCOc1ccc(OCC(=O)Cn2cc(C(=O)OC)c3cc(C(=O)O)ccc32)cc1`, the fold change in experiment [1] (setting [11]) was 0.961 (inactive); in experiment [1] (setting [12]), 0.386. For the same compound, the cell count in [1] (setting [13]) was 6240; in experiment [1] (setting [14]) it was 6490.
In the same order, the values of `CC#CCC(C)[C@H](O)/C=C/[C@@H]1[C@H]2C/C(=C\CCCC(=O)O)C[C@H]2C[C@H]1O` (some centres not stated) are 0.896 (inactive), 1.12, 5570 and 6220.
In the same order, the values of `CCCCC/C=C\C/C=C\C/C=C\CCCC/C=C\CCC(=O)O` are 0.938 (inactive), 0.754, 5780 and 6170.
As to `CC(C)(C)c1cc(/C=C(\C#N)C(N)=S)cc(C(C)(C)C)c1O`, the period change in [2] is 0.535 h (inactive). In experiment [3], the survival is 106 (inactive). The inhibition in [4] is 5% (inactive). For the same compound, the fluorescence ratio (interference) in experiment [5] is 1 (inactive). Besides, the fold change is 1.09 (inactive) and 1.17 (inactive) in experiment [1] (setting [11]); 1.31 and 0.937 in [1] (setting [12]). Further, the cell count in experiment [1] (setting [13]) is 4070 and 1820; in [1] (setting [14]), 3720 and 1560. In [6], the fold fluorescence is 11.2 [at 158 µM] (inactive). Also, the result in experiment [7] was active. The z-score in [8] is -1.35 (inactive).
For `CC(C)[C@H](NC(=O)OCc1ccccc1)C(=O)N[C@H](C=O)Cc1ccccc1` (Cbz-Val-Phe-aldehyde), the period change in experiment [2] was -0.095 h (inactive). The inhibition in experiment [4] is 1% (inactive). Moreover, the fluorescence ratio (interference) in experiment [5] is 1.1 (inactive). The fold change is 1.08 (inactive) and 0.959 (inactive) in experiment [1] (setting [11]); 1.1 and 1.17 in experiment [1] (setting [12]). The cell count is 9200 and 4810 in experiment [1] (setting [13]); 8520 and 5010 in [1] (setting [14]). Moreover, in [6], the fold fluorescence is 5.31 [at 130.7 µM] (inactive). In experiment [7], the compound was called inactive. For the same compound, the z-score in experiment [8] is 0.52 (inactive).
With `CCCCCCCCCCC/C=C\C(C)(C)/C=C\CCCC(=O)O`, the period change in experiment [2] is -0.11 h (inactive). The survival in experiment [3] was 88.8 (inactive). Moreover, the inhibition in experiment [4] is 0% (inactive). For the same compound, in experiment [5], the fluorescence ratio (interference) is 0.9 (inactive). The fold change is 0.986 (inactive) and 1.01 (inactive) in [1] (setting [11]); 1.15 and 1.25 in [1] (setting [12]). In addition, the cell count in [1] (setting [13]) was 9810 and 5810; in [1] (setting [14]), 9950 and 5750. In experiment [6], the fold fluorescence is 5.21 (inactive). The call in [7] was inactive. The z-score in experiment [8] is 0.145 (inactive).
Turning to `CC/C=C\C/C=C\C/C=C\CCCCCCCC(=O)O`, in experiment [3], the survival is 92.8 (inactive). Besides, the fold change is 0.97 (inactive) and 0.988 (inactive) in [1] (setting [11]); 1.3 and 0.691 in experiment [1] (setting [12]). Moreover, the cell count was 6070 and 5710 in experiment [1] (setting [13]); 6250 and 5780 in experiment [1] (setting [14]). For the same compound, the fold fluorescence in [6] is 4.4 (inactive).
As for `COc1cc2ncc(-c3ccccc3)nc2cc1OC`, in experiment [3], the survival was 66.2 (inactive). Further, in experiment [9], the parasite load remaining is 37% (inactive). In experiment [9], this compound showed a viability of 96.9%. The fold change in experiment [1] (setting [11]) is 0.803 (inactive) and 0.84 (inactive); in experiment [1] (setting [12]), 1.43 and 0.498. For the same compound, the cell count in experiment [1] (setting [13]) was 3060 and 6730; in experiment [1] (setting [14]), 3820 and 8010. Further, the fold fluorescence in experiment [6] is 6 [at 187.8 µM] (inactive). Besides, the z-score was 0.0666 (inactive) in [10] (MELAS cybrid survival, CellTiter-Glo 48 h, stronger effect = higher value) and 1.44 in [10] (Rieske KO mouse fibroblast survival, CellTiter-Glo 72 h).
Take `NCCNS(=O)(=O)c1cccc2c(Cl)cccc12`: in experiment [4], the inhibition was -2% (inactive). Also, the fluorescence ratio (interference) in [5] is 1 (inactive). For the same compound, the fold change in experiment [1] (setting [11]) was 1.01 (inactive) and 0.93 (inactive); in experiment [1] (setting [12]), 0.86 and 1.13. The cell count was 9070 and 4030 in experiment [1] (setting [13]); 9000 and 4330 in experiment [1] (setting [14]). In addition, in experiment [6], the fold fluorescence was 10.8 [at 175.6 µM] (inactive). The outcome in [7] was inactive. In [8], the z-score was -0.845 (inactive).
Regarding `CCCCCC[C@@H]([C@@H](C)O)n1cnc2c(N)ncnc21`, the period change in experiment [2] was 0.15 h (inactive). Further, the inhibition in experiment [4] is -4% (inactive). In experiment [5], the fluorescence ratio (interference) is 1 (inactive). Further, the fold change is 0.934 (inactive) and 0.834 (inactive) in [1] (setting [11]); 0.993 and 0.703 in experiment [1] (setting [12]). For the same compound, the cell count in experiment [1] (setting [13]) was 8420 and 3190; in [1] (setting [14]) it was 9020 and 3820. Besides, the fold fluorescence in [6] is 5.1 [at 180.3 µM] (inactive). In addition, the outcome in [7] was inactive. Also, the z-score in [8] is -0.69 (inactive).
Regarding `O=c1oc(Cl)c(Cl)c2ccccc12`, in [2], the period change was -0.015 h (inactive). In experiment [4], the inhibition is -3% (inactive). Also, the fluorescence ratio (interference) in [5] is 1 (inactive). In addition, the fold change is 1.11 (inactive) and 1.06 (inactive) in experiment [1] (setting [11]); 1.14 and 0.927 in experiment [1] (setting [12]). In addition, the cell count in experiment [1] (setting [13]) was 6300 and 1380; in [1] (setting [14]) it was 5680 and 1300. Moreover, the fold fluorescence in experiment [6] is 6.4 [at 232.5 µM] (inactive). Besides, the compound was called inactive in experiment [7]. The z-score in experiment [8] is -1.02 (inactive).
For `O=c1[nH]c2cc(C(F)(F)F)ccc2n1-c1cc(C(F)(F)F)ccc1O`, the period change in [2] is -0.3 h (inactive). Further, the inhibition in experiment [4] was -6% (inactive). Moreover, in experiment [5], the fluorescence ratio (interference) was 0.9 (inactive). Also, the fold change in [1] (setting [11]) was 0.996 (inactive) and 0.985 (inactive); in experiment [1] (setting [12]) it was 0.925 and 0.952. Further, the cell count is 9130 and 5130 in [1] (setting [13]); 9180 and 5210 in [1] (setting [14]). The fold fluorescence in experiment [6] was 3.32 [at 138 µM] (inactive). In addition, in experiment [7], the result was inactive. Besides, the z-score in experiment [8] was 0.585 (inactive).

These data come from PubChem BioAssay.
